Molecules are shown by their SMILES. In all, about 300,000 compounds went through this assay and about 5,200 (1.7%) were called active. The sample as a whole holds a higher share of actives than the screen did. Values without a mark were called inactive.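 How the source made its calls: active means mean replicate activation of at least 50% with a set share of replicates each reaching 50%; inconclusive means only one of those two conditions met; inactive means mean below 50% and too few replicates reaching it.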

The nature of this assay: HSF-1 activators, primary screen, NIH3T3-HGL cells, MG132 stress, luminescence, single point (AID 504408).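 Further: 0% = median of the neutral control wells and 100% = twice that signal.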 To be noted: NIH3T3-HGL HSF-1 luciferase reporter, MG132, 8 h; at 9 µM; hits give high values; 100% = twice DMSO control signal. On the technique in general: Reporter assays use an easily measured gene product as a stand-in for the process of interest.
As to `CCC(CC)c1nnc(NC(=O)C2=COCCO2)s1`, the activation is 13.8%. As to `CCOC(=O)c1c(NC(=O)C2CC=CCC2C(=O)O)sc(C)c1CC` (configuration not stated), the activation was -15%. In the case of `O=C1CCCN2N=C(SCC(=O)Nc3ccc(Br)cc3)SC2=N1`, the activation is 112% (active). In the case of `COC(=O)CNC(c1ccccc1Cl)c1cc(Br)ccc1NC(=O)CCN1CCOCC1` (configuration not stated), the activation was 57.8% (active). Turning to `CC(OC(=O)c1ccc(-n2cnnn2)cc1)C(=O)NCc1ccccc1` (configuration not stated), the activation is -14%. Next, `Cc1cccc([C@@H]2[C@@H]3C(=O)N(Cc4ccccc4)C(=O)[C@@H]3[C@]3(Cc4ccc(Cl)cc4)C(=O)N(c4cccc(Cl)c4)C(=O)N23)c1`: 13.8%; `N#C/C(=C(/O)COC(=O)COc1ccc(Cl)cc1)c1nc2ccccc2[nH]1`: 25.2%. Take `CC(C)(C)N1C(=O)[C@H]2[C@@H](c3ccc(Br)cc3)N3C(=O)N(c4cccc(Cl)c4)C(=O)[C@@]3(C)[C@H]2C1=O`: the activation is -6%. Turning to `CCN(CC)CCn1c2c(c(SCC(=O)Nc3ccc(C(C)C)cc3)nc1=O)CCC2`, the activation is 8.29%. As to `NC(=O)NC(=O)C(OC(=O)CCNS(=O)(=O)c1ccccc1)c1ccccc1` (configuration not stated), the activation is 18.2%. Take `CC(C)n1c(COc2ccccc2)nc2ccccc21`: the activation is 12.3%. Regarding `COc1cccc(N2CC(NS(=O)(=O)c3cccs3)CC2=O)c1` (configuration not stated), the activation is 2.81%.

As to `CCc1noc(C)c1C(=O)NNC(=O)c1ccc(F)cc1`, the activation was 7.94%. Next, `COc1ccc(N2CCN(C(=O)c3ccc4c(Cl)c5c(nc4c3)CCCC5)CC2)cc1`: -1.04%.

As to `COc1ccc(Cl)cc1C=CC=Nc1ccc(S(N)(=O)=O)cc1`, the activation was -18.4%. Consider `Cc1ccc(-c2csc(NC3OC(=O)c4ccccc43)n2)cc1` (configuration not stated), for which the activation was 81.1% (active). The figure for `CCCCCN1CC(O)=C(c2nc(-c3ccc(Cl)cc3)cs2)C1=N` is -2.24%.

For `Cc1cc(C(=O)N2CCN(c3ccccn3)CC2)c(C)o1`, the activation is 62.2% (active).

On to `NC(=S)N/N=C/c1ccc([N+](=O)[O-])cc1`, for which the activation is 19.9%. Consider `Cc1ccc(-c2c3c(=O)n(C)c(=O)n(C)c3cn2-n2cnnc2)cc1`, for which the activation was 89.3% (active). The figure for `Nc1c(C(=O)Nc2ccc3c(c2)OCCO3)nnn1Cc1ccccc1` is 43.5%; for `COc1ccc(C(C#N)(CC(=O)O)c2cnccn2)cc1OC` (configuration not stated) it is -7.73%; for `COc1ccc(CNS(=O)(=O)c2cc3c4c(c2)CCN4C(=O)CC3)cc1` it is 30.7%. For `Cc1noc(C)c1/C=N/Nc1ccc2ccccc2n1`, the activation is 59.1% (active). `COc1cc2ccccc2cc1C(=O)N1CCOCC1`: the activation was -5.8%.

In the case of `COc1cccc(C(=O)Nc2ccc(N3CCN(C(=O)c4ccco4)CC3)cc2)c1`, the activation was -17.6%. For `Cc1ccc(-n2cc3ccc([N+](=O)[O-])cc3n2)cc1`, the activation was 59.2% (active). For `CC1CCN(C(=S)c2ccc(-c3ccc(Cl)cc3Cl)o2)CC1`, the activation is 52% (active).

Turning to `CC(NC(=O)c1ccccc1SCC(=O)N1CCCC1)c1ccccc1` (configuration not stated), the activation is -5.63%.

As to `O=C(O)CCCCc1nc2ccccc2s1`, the activation is 13%. As for `Brc1cnc2ccccc2c1N1CCCCC1`, the activation is 4.42%. Next, `COc1ccc(-n2nnnc2CNC(=O)c2ccc3ccccc3c2)cc1`: 3.44%. The figure for `CCOc1ccc(S(=O)(=O)NCCSc2ccccc2)cc1` is 61.2% (active); for `CCOc1ccc(S(=O)(=O)N2CCC(C(=O)OCc3ccc(OC)cc3)CC2)cc1` it is 10.2%. For `Cn1c(SCC(=O)c2ccccc2)ncc(C(=O)Nc2ccc(F)cc2)c1=O`, the activation was 9.37%. Regarding `O=C(c1ccncc1)N1CCN(S(=O)(=O)c2cccc([N+](=O)[O-])c2)CC1`, the activation is 4.99%.

`S=C(c1ccc(-c2ccccc2)o1)N1CCCCC1`: the activation was 63.6% (active). For `Cc1cccc(C)c1OCC(=O)NC(Cc1c[nH]c2ccccc12)C(=O)O` (configuration not stated), the activation is 0.58%. As for `CCN(CC(=O)Nc1c(F)cccc1F)C(=O)c1ccc(Sc2nncn2C)c([N+](=O)[O-])c1`, the activation is -3.26%.

As to `COc1ccc(/C=C/C(=O)c2ccc(NS(=O)(=O)c3ccc(C)cc3)cc2)cc1O`, the activation was 200% (active). Next, `COc1cccc(NC(=O)CN(C)C(=O)CSCc2nc3scc(-c4cccs4)c3c(=O)[nH]2)c1`: 0.833%. For `O=C(Nc1ccccc1)c1ccco1`, the activation was 11.5%.

`O=C1CC(c2cccc(Cl)c2)CC(O)=C1C=Nc1ccccc1` (configuration not stated): the activation is 116% (active). Next, `COc1ccc(S(=O)(=O)N2CCOC23CCN(S(=O)(=O)c2ccc([N+](=O)[O-])cc2)CC3)cc1`: 0.627%; `Cc1cc(C)c2c3c(sc2n1)C(c1ccccc1)C(C#N)=C(N)O3` (configuration not stated): -10.5%. Take `Cc1ccc(-c2csc(NC(=O)C3=COCCO3)n2)cc1C`: the activation is 31.4%. With `Cc1cc([N+](=O)[O-])ccc1NC(=O)C1CCCO1` (configuration not stated), the activation is 0.502%.

For the compound `Cc1ccc(NC(=O)c2cnc(SCC(=O)NCC3CCCO3)n(C)c2=O)cc1` (configuration not stated), the activation is 7.91%.

In the case of `COc1cc(SC)ccc1C(=O)Nc1nc(C)cs1`, the activation was -71.7%. The figure for `CCCc1cc(=O)[nH]c2nnc(SCC(=O)Nc3nnc(SCC)s3)n12` is -4.43%; for `COCCn1c(SCC(=O)Nc2ccccc2F)nc2c(c1=O)SCC2` it is 54.8% (active); for `Nc1cccnc1Sc1ccccc1` it is 7.53%. `Cc1nn(-c2ccccc2)c2sc(C(=O)N(Cc3ccco3)C(C)C(=O)NC(C)(C)C)cc12` (configuration not stated): the activation was 91.4% (active). Consider `COc1ccc2c(c1)C(=O)Nc1cc(Cl)ccc1N2`, for which the activation is 12.2%. Take `COc1ccc(-c2cn(-c3ccc(OC)cc3)c(=S)[nH]2)cc1`: the activation is 56.7% (active). As to `COc1ccc(Cl)cc1NC(=O)CN(C)C(=O)c1cc2ccccc2cc1OC`, the activation was 21%. `CCOc1ccc(C(=O)CCC(=O)NC2=NCCS2)cc1`: the activation is 12.7%. Next, `Cc1nn(-c2ccccc2)c(Cl)c1C(=O)Nc1ccccc1`: -8.73%. Take `CCN1C(=O)[C@@H]2[C@@H](c3ccc(-c4ccc(OC)cc4)c(OC)c3)N3CCC[C@@]3(C(=O)OC)[C@@H]2C1=O`: the activation is 14.7%. Turning to `CCCCCN(C(=O)CCC(=O)OCCOc1ccc(OC)cc1)c1c(N)n(CCCC)c(=O)[nH]c1=O`, the activation was 2.74%. In the case of `O=C(CSCc1ccc(Br)cc1)Nc1ccc(S(=O)(=O)N2CCCCCC2)cc1`, the activation is 25.6%. Take `CC(=NCc1ccco1)c1c(C(F)(F)F)[nH]n(-c2nc3ccccc3s2)c1=O`: the activation was -45.7%. In the case of `CCc1ccc(CN2C(=O)c3ccccc3C2C(=O)NCC2CCCO2)cc1` (configuration not stated), the activation is 62.2% (active). Next, `CN(c1ccccc1)S(=O)(=O)c1ccc(Cl)c(C(=O)NCCc2c[nH]c3ccccc23)c1`: -1.41%; `COc1cccc(C2Nc3cccc4cccc(c34)N2)c1`: 1.58%. For `COc1ccc(Cl)cc1NC(=O)CNc1ccccc1F`, the activation is 2.49%. Next, `COc1ccc(-c2cc(C(=O)N/N=C/c3cccnc3)c3ccccc3n2)c(OC)c1`: 5.29%. The figure for `O=[N+]([O-])c1c(NCCO)cc(Sc2nc3ccccc3s2)c2nonc12` is 229% (active); for `O=C(NC1CCCCC1)c1cc(C2CC2)on1` it is 24.7%. Consider `COc1ccc(CNC(=O)C(=O)N2CCC3(CC2)OCCN3S(=O)(=O)c2ccc(C)cc2)cc1`, for which the activation is 2.08%.

In the case of `O=C(Cc1cc(=O)[nH][nH]1)N/N=C/c1ccccc1[N+](=O)[O-]`, the activation is -2.04%. Next, `Cc1ccc(C2(C)NC(=O)N(CC(=O)Nc3ccccc3C(=O)N3CCCCC3)C2=O)cc1` (configuration not stated): 20.7%. `O=C(COC(=O)c1ncc(Cl)c(Cl)c1Cl)NNC(=O)c1ccccc1`: the activation was 3.3%. `CCOc1ccc(CCNC(=O)COC(=O)CCS(=O)(=O)c2ccc(C)cc2)cc1OCC`: the activation was 1.98%. Next, `CC(C)CCNC(=O)c1ccc2c(Cl)c3c(nc2c1)CCC3`: -56.3%; `Cc1ccc(S(=O)(=O)N2CCCCC2)cc1C(=O)N(C)CC(=O)Nc1cccc(F)c1`: 5.46%. The figure for `Cn1c(CN2CCOCC2)nc2cc(NC(=O)c3ccc(Cl)cc3)ccc21` is 70% (active); for `Cc1ccnc(NC(=O)c2ccoc2C)c1` it is 17.6%; for `O=C(NCc1ccccc1Cl)C(=O)NCC1CCCN1S(=O)(=O)c1cccs1` (configuration not stated) it is 4.38%. Turning to `Cc1[nH]c(=O)c(C(=O)/C=C/c2ccccc2)c2c1CCCC2`, the activation is 71% (active). As for `COc1ccccc1NC(=O)COC(=O)c1ccccc1SCC(=O)N1CCCC1`, the activation was -2.69%. On to `CCCCn1c(N)c(N(CCOC)C(=O)CSCC(=O)Nc2cccc(C)c2)c(=O)[nH]c1=O`, for which the activation is 1.06%. With `COc1ccccc1CCNC(=O)CN1C(=O)NC2(CCCC2)C1=O`, the activation was -21.2%.

For `COc1ccc2sc(N(CCCN(C)C)C(=O)c3ccc(S(=O)(=O)N(C)C4CCCCC4)cc3)nc2c1`, the activation is -14.5%.

Take `CCc1c(C)sc(NC(=O)c2cccs2)c1C(N)=O`: the activation was 39.5%.

As to `CC(C)C(=O)Nc1cccc(NC(=O)c2ccc([N+](=O)[O-])cc2Cl)c1`, the activation was 32.5%.

Turning to `COc1ccc(S(=O)(=O)N2CCCCC2)cc1NC(=O)C1CC(=O)N(c2ccc3c(c2)OCCO3)C1` (configuration not stated), the activation is 1.34%. Take `CN(/N=C/c1ccccc1)C(=S)c1ccccc1`: the activation was 9.01%.

Take `Cc1ccc(C(=O)CSc2nnc(Cn3nnc4ccccc43)n2C)cc1`: the activation was 43.4%. On to `CCOC(=O)c1c(C)[nH]c(C(=O)OCC(=O)c2ccc(OC)cc2OC)c1C`, for which the activation is -6.52%. For the compound `CC(C)c1ccc(S(=O)(=O)N2CCN(C(=O)CN3C(=O)NC(C)(c4ccccc4)C3=O)CC2)cc1` (configuration not stated), the activation is -9.21%.

As for `CCn1c(COc2ccccc2)nnc1SCC(=O)NCc1ccco1`, the activation was -12.7%.

For the origin of these results see PubChem BioAssay AID504408 (Broad Institute, 2011).
